Source: ChEMBL document CHEMBL4808148, “HDAC6 screening dataset using tau-based substrate in an enzymatic assay yields selective inhibitors and activators” (2021)
In all, about 5,600 compounds went through this assay and about 390 (7%) showed an effect of 50% or more. For the sample, strong results were picked, then their nearest neighbours and some compounds at random.

Key:
[1] = biological target: T1, Protein deacetylase HDAC6 (Homo sapiens) (UniProt Q9UBN7); conditions: at 10 µM
T1 sequence (whole entry): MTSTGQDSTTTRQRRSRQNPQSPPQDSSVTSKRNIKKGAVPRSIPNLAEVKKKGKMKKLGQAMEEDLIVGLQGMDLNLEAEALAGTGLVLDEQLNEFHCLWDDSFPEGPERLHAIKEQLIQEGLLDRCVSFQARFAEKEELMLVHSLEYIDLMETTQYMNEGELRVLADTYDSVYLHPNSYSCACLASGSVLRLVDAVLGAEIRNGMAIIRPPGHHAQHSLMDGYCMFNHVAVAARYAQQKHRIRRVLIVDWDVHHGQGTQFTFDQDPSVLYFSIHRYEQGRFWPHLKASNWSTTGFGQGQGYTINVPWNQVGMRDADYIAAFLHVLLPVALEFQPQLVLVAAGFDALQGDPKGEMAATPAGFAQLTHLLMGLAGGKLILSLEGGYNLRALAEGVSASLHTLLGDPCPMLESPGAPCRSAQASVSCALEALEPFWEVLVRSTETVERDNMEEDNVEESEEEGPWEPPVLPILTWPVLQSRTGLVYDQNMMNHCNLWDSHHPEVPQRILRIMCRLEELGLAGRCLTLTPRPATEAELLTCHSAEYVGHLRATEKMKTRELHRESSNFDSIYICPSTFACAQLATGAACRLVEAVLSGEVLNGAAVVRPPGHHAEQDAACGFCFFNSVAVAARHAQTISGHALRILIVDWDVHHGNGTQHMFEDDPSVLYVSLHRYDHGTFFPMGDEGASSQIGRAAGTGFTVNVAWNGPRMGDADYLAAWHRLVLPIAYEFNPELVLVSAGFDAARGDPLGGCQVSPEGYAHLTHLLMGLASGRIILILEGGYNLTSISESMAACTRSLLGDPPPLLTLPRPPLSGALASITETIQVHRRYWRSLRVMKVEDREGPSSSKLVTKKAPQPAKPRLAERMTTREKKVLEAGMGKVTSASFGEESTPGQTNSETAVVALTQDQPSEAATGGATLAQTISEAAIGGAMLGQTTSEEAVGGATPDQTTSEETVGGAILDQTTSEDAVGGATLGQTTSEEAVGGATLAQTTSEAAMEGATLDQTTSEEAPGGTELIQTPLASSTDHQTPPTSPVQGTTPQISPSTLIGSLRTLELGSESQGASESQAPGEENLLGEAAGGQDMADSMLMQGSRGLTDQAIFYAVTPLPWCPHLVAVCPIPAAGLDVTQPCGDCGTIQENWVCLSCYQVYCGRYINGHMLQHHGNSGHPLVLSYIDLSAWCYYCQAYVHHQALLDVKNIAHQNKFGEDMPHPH

[2] = biological target: Protein deacetylase HDAC6 (Homo sapiens) (UniProt Q9UBN7); conditions: at 10 µM; remark: listed apart in the source

| Compound | inhibition [1] | inhibition [2] |
| --- | --- | --- |
| Nc1ccn([C@@H]2C(F)=C(CO)[C@@H](O)[C@H]2O)c(=O)n1 | 8.8% | – |
| O=C(O)CCc1cc(I)c(Oc2ccc(O)cc2)c(I)c1 | -9.91% | – |
| COc1cccc([C@@H](C)NCCCc2ccccc2Cl)c1 | 2.6% | – |
| CCn1cc(C(=O)O)c(=O)c2ccc(-c3ccncc3)cc21 | 30.6% | – |
| Cc1ccc2c(=O)c3ccccc3n(CCCN)c2c1C | 6.54% | – |
| CS(=O)(=O)c1ccc(-c2cc(Br)sc2-c2ccc(F)cc2)cc1 | -5.78% | – |
| CNC(=O)c1ccc(C)c(-n2c(C)cc(OCc3ccc(F)cc3F)c(Br)c2=O)c1 | 72.6% | – |
| C=CC(=O)Nc1cccc(Oc2nc(Nc3ccc(N4CCN(C)CC4)cc3)nc3ccsc23)c1 | 14.3% | – |
| CCCCc1nc2ccn(CC(=O)N(C)C)c(=O)c2n1Cc1ccc(-c2ccccc2-c2nnn[nH]2)cc1 | 0.96% | – |
| COc1cc(C[C@@H](CO)[C@H](CO)Cc2ccc(O)c(OC)c2)ccc1O | 21.1% | – |
| CC[C@H]1OC(=O)[C@@](C)(F)C(=O)[C@H](C)[C@@H](O[C@@H]2O[C@H](C)C[C@H](N(C)C)[C@H]2O)[C@](C)(OC)C[C@@H](C)C(=O)[C@H](C)[C@H]2N(CCCCn3cc(-c4cccc(N)c4)nn3)C(=O)O[C@]12C | 17.2% | – |
| Clc1cccc2c1CN(C1=NCCN1)C2 | -3.56% | – |
| COc1ccc(-c2cc(=O)c3c(OC)c(OC)c(OC)c(OC)c3o2)cc1OC | -2.26% | – |
| N=C(N)NCCC(=O)O | 1.27% | – |
| O=C1C(Cl)=C(N2CCOCC2)C(=O)N1c1ccc(Cl)c(Cl)c1 | 86% | – |
| O=C(Nc1ccccc1-c1cn2c(CN3CCNCC3)csc2n1)c1cnc2ccccc2n1 | 55.6% | – |
| CCOC(=O)C1=C(C)NC(c2ccccc2)=C(C(=O)OCc2ccc([N+](=O)[O-])cc2)C1C#Cc1ccccc1 (configuration not stated) | -2.41% | – |
| O=C(CCCl)NCc1ccccc1 | -3.62% | – |
| c1ccc2c(Oc3nc(Nc4ccc(N5CCOCC5)cc4)c4ncn(C5CCCCC5)c4n3)cccc2c1 | 2.11% | – |
| O=[N+]([O-])c1c(Nc2cc(F)cc(Cl)c2)ccc2nonc12 | 22.6% | – |
| Cc1cccc(C)c1NC(=O)c1ccccc1C(=O)O | 2.75% | – |
| CCCOc1ccc(Br)cc1-c1cc(-c2ccc(Cl)cc2)[nH]c1-c1ccncc1 | 4.47% | – |
| COc1ccc(S(=O)(=O)Nc2c(C)cc(C)cc2C)cc1 | -8.52% | – |
| EUK 134, CHEMBL5308416 | – | 33.1% |
| COc1cc2nc(N3CCC(N4CCCCC4)CC3)nc(NC3CCCCCC3)c2cc1OC | 0.07% | – |
| O=C1c2c(O)cc(O)cc2O[C@H](c2ccc(O)c(O)c2)[C@H]1O | 10.8% | – |

| Compound | inhibition [1] | inhibition [2] |
| --- | --- | --- |
| CCCCNc1ncc2c(-c3ccc(CN4CCN(C)CC4)cc3)cn([C@H]3CC[C@H](O)CC3)c2n1 | 62.3% | – |
| O=C(OCC(O)CO)c1ccccc1Nc1ccnc2cc(Cl)ccc12 (configuration not stated) | 94.8% | – |
| O=C(NC1Cc2ccccc2N(C[C@@H](O)CO)C1=O)c1cc2cc(Cl)sc2[nH]1 (some centres not stated) | -2.31% | – |
| Nc1nnc(Sc2ncc([N+](=O)[O-])s2)s1 | 34.9% | – |
| CCN(CC)CCNC(=O)c1c(C)[nH]c(/C=C2\C(=O)Nc3ccc(F)cc32)c1C | 16.3% | – |
| COc1ccc(C(=O)c2ccc(C)cc2)c(O)c1 | 50.7% | – |
| Nc1nccc(-c2c(-c3ccc(F)cc3)ncn2C2CCCCC2)n1 | 10.1% | – |
| CC(=O)Nc1cccc(Nc2ncnc(N3CCC(OCc4ccc(OC(F)(F)F)cc4)CC3)n2)c1C | 22.4% | – |
| Cc1cn(C[C@H](N)C(=O)O)c(=O)n(Cc2ccsc2C(=O)O)c1=O | 14.3% | – |
| O=C(Nc1cccnc1)c1cc(-c2ccnc(F)c2)ccc1OCc1ccccc1 | 9.93% | – |
| O=c1c(O)c(-c2ccc(O)cc2)oc2cc(O)cc(O)c12 | 98.8% | – |
| CC1=C(/C=C/C(C)=C/C=C/C(C)CC=O)C(C)(C)CCC1 (configuration not stated) | 0.68% | – |
| Cc1nc(-c2ccc(OCC(C)C)c(C#N)c2)sc1C(=O)O | 94.2% | – |
| C[C@@H]([C@@H](O)c1ccc(O)cc1)N1CCC(O)(c2ccccc2)CC1 | 14.2% | – |
| CCCCCCCCOc1ccccc1C(=O)Nc1ccc(C(=O)OCC[N+](C)(CC)CC)cc1 | -3.51% | – |
| Cn1cnc(-c2cc3nccc(Oc4ccc(NC(=S)NC(=O)Cc5ccccc5)cc4F)c3s2)c1 | 28% | – |
| C/C=C1\C(=O)C[C@H]2[C@@H]3CCC4=CC(=O)CC[C@]4(C)[C@H]3CC[C@]12C | -4.59% | – |
| CC(C)NCC(O)COc1ccc(CC(N)=O)cc1 (configuration not stated) | 4.66% | – |
| N#Cc1ccncn1 | 5.74% | – |
| CCc1cc2c(cc1CC)CC(NC[C@H](O)c1ccc(O)c3[nH]c(=O)ccc13)C2 | 15.6% | – |
| C1CCN2C[C@H]3C[C@H](CN4CCCC[C@@H]34)[C@H]2C1 | 30.9% | – |
| O=C(Nc1ccc([N+](=O)[O-])cc1Cl)c1cc(Cl)ccc1O | 93.1% | – |
| CCN(CC)C(C)CN1c2ccccc2Sc2ccccc21 (configuration not stated) | 11.7% | – |
| O=C1c2c(O)cc(O)cc2O[C@H](c2cc(O)c(O)c(O)c2)[C@H]1O | -0.55% | – |
| COc1cc(/C=C(\C#N)C(N)=O)cc(CSc2nc3ccccc3s2)c1O | 17.9% | – |
| COc1cccc(OC)c1-c1cc(C(=O)N[C@@H](CC(C)C)C(=O)O)nn1-c1ccnc2cc(Cl)ccc12 | 6.09% | – |
